Here are results for eight compounds from PubChem BioAssay (NCATS).

Assay [1] deals with Lysosomal acid glucosylceramidase (Homo sapiens) (UniProt P04062). The assay can be described thus: Glucocerebrosidase-p2 (AID 348; in the data active = potency below about 10 µM; note: potency is the fitted concentration of half-maximal effect). To be noted: purified GBA, blue fluorogenic substrate, 40 min. In short, it runs like this: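 Compounds titrated from 0.6 nM upwards against 0.2 nM enzyme in pH 5.9 citric acid/KH2PO4, taurocholate, tween-20; blue fluorogenic substrate 80 uM, 40 min room temperature, stopped and read Ex 365/Em 440 for AC50.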
Chain of Lysosomal acid glucosylceramidase (Homo sapiens) (P04062 whole entry, looked up): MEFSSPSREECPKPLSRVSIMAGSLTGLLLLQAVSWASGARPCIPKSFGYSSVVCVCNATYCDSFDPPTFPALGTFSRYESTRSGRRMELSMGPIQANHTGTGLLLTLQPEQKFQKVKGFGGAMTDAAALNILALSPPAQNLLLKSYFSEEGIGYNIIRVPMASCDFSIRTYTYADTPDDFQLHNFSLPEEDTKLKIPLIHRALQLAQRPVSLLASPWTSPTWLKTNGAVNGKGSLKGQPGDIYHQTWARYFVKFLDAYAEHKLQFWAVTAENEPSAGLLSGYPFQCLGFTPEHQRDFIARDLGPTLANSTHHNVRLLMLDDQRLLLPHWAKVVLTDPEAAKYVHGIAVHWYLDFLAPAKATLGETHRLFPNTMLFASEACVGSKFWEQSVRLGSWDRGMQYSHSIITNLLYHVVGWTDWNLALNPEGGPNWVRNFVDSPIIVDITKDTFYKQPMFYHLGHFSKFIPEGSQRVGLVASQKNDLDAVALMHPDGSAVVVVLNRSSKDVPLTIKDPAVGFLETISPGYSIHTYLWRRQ

A short description of assay [2]: AP1 Signaling Pathway (AID 357).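 Note: ME-180 reporter cells stimulated with EGF at its EC50 level; % is set by controls: 0 for no effect and ±100 for the full control effect.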 Conditions: ME-180 AP-1-bla reporter, EGF-induced, beta-lactamase ratio, 5 h. The gist of the method:
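First, ME-180 AP-1-bla cells were cultured overnight at 37 °C in low-serum Opti-MEM. Next, titrated compounds with EC50 EGF were incubated 5 hours. Finally, CCF4 was added for 2.5 hours and the 460/530 nm ratio recorded.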

For assay [3], the target named is Cytochrome P450 1A2 (Homo sapiens) (UniProt P05177). Description: p450-cyp1a2 (AID 410; calls by dose curve; note: potency is the fitted concentration of half-maximal effect;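 for activity change, negative = inhibition: -100% = full effect of reference inhibitor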). Conditions: recombinant CYP1A2, luciferin-ME demethylation, luminescence; series mostly up to 11.4 µM. The gist of the method: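 Human CYP1A2 (20nM) demethylated Luciferin-ME at its Km (100uM) in 100mM KPO4. After 10 min compound preincubation, NADPH regeneration ran the reaction 60 min at room temperature. Luciferin was read by luminescence, normalized to 57 uM furafylline.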
Chain of Cytochrome P450 1A2 (Homo sapiens) (P05177 whole entry, looked up): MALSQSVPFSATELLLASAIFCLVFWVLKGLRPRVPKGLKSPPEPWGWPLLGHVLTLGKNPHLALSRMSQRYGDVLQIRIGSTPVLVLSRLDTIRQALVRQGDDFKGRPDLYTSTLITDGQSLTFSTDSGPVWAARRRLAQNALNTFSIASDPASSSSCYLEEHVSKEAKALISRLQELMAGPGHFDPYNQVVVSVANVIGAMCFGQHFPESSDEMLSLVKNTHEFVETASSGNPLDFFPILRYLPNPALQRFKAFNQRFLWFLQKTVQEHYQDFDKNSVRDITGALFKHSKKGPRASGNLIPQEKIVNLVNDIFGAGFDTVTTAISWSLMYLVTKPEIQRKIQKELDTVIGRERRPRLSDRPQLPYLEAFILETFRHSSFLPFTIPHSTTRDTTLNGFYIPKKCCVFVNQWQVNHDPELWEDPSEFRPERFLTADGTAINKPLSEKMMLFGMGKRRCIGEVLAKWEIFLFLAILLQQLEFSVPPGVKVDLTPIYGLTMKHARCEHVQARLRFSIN

A short description of assay [4]: NFAT Signaling Pathway (AID 444).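 Note: carbachol stimulus at about its EC50 of 1 µM final; % is set by controls: 0 for no effect and ±100 for the full control effect.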 Conditions: Jurkat NFAT-bla M1, carbachol, beta-lactamase ratio, 5 h. The gist of the method:
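Read-out: CCF4 FRET ratio (460 nm/530 nm) after 1 h RT dye loading, used for %activity and AC50 from titration series. Cells: Jurkat NFAT-β-lactamase/M1 line, treated with compound plus 1 uM carbachol for 5 h, 37 °C.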

Assay [5] can be described thus: Stat Signaling Pathway (AID 446).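 Note: ME-180 cervical cancer cells given 40 pM IL-6 alongside compound; SIE-controlled beta-lactamase reporter measured as 460/530 nm FRET emission ratio; % is set by controls: 0 for no effect and ±100 for the full control effect.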 Conditions: ME-180 (cervical carcinoma) SIE beta-lactamase reporter, IL-6 stimulated, 5 h. The gist of the method: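 IL-6/STAT signaling read in ME-180 cells via an SIE beta-lactamase reporter. Stimulus was 40 pM IL-6 (its AC50) for 5 hrs, so both activation and inhibition register.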
The target in assay [6] is Glucocorticoid receptor (Homo sapiens) (UniProt P04150). The assay can be described thus: GR-GFP Redistribution (AID 450;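 active = compounds whose dose series gives a full or clear partial fitted curve of increased nuclear translocation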; note: potency is the fitted concentration of half-maximal effect). To be noted: U2OS GR-GFP nuclear translocation, laser cytometry, 2 h.
Chain of Glucocorticoid receptor (Homo sapiens) (P04150 whole entry, looked up): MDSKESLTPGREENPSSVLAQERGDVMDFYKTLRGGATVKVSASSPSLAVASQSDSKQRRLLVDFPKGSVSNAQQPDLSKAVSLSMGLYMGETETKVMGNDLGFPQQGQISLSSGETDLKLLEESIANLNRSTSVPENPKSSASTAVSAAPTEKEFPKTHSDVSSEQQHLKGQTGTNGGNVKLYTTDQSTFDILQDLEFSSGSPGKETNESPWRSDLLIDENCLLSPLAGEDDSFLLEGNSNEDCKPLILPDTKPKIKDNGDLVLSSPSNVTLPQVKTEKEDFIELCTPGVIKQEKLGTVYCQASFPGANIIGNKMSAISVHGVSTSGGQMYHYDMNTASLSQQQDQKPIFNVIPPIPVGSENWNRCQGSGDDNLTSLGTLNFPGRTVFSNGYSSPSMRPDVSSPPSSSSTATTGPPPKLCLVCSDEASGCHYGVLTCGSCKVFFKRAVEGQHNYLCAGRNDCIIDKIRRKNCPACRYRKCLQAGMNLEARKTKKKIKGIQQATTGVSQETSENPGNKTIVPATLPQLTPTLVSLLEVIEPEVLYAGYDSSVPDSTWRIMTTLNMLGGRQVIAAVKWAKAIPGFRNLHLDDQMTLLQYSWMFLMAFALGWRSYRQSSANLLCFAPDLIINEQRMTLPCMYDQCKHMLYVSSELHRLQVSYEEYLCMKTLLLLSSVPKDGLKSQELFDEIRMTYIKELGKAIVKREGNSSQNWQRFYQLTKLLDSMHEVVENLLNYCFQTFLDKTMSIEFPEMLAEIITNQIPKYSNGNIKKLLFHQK
Assay [7] shares this target. The assay can be described thus: GR-EFC Redistribution (AID 451; calls by dose curve; note: potency is the fitted concentration of half-maximal effect). To be noted: CHO-K1 GR-EFC translocation, beta-gal luminescence, 2 h. The gist of the method:
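Translocation of GR-ED fusion to nuclear EA restores b-gal, read by luminescence after 1 h room-temperature detection. Engineered CHO-K1 biosensor cells, 1,000/well, exposed 2 h at 37 C to titrations up to 46 uM final.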

Assay [8] concerns the target Mitogen-activated protein kinase 10 (Mus musculus) (UniProt Q61831). The assay can be described thus: JNK3 AlphaScreen Assay (AID 530).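 Note: kinase came from lysate of stimulated human HepG2 cells; signal reports phosphorylation of biotinylated GST-cJun 1-79 at Ser73 with 10 µM ATP; % is set by controls: 0 for no effect and ±100 for the full control effect.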 Conditions: JNK3 lysate, c-Jun phosphorylation; series mostly up to 11.4 µM. In short, it runs like this:
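Room-temperature AlphaScreen kinase assay; pre-activated HepG2 lysate as JNK3 source, biotin-GST-cJun(1-79) substrate, 10 uM ATP, compound 15 min preincubation.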

Assay [9] concerns the target Cytochrome P450 3A4 (Homo sapiens) (UniProt P08684). Description: qHTS Assay for Activators of Cytochrome P450 3A4 (AID 885; active = well fitted curve in the direction sought with a large enough effect; an effect the other way counts as inactive or inconclusive; note: nearly all actives have a fitted effect of over 65% in size). To be noted: recombinant CYP3A4, Luciferin-PPXE luminescence, 60 min; series mostly up to 11.4 µM. In short, it runs like this:
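Quantitative HTS format: compounds preincubated with 20nM human CYP3A4 and Luciferin-PPXE substrate at KM, reaction started by NADPH regeneration, stopped after 60 min, luciferase luminescence read 20 min later.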
(Quantitative high-throughput screening tests each substance at several concentrations.)

Assay [10] in a line: Confirmation and Secondary Assay for Modulators of Hemoglobin Beta Chain Splicing at IVS2 654 locus (AID 910; active = well fitted curve in the direction sought with a large enough effect; an effect the other way counts as inactive or inconclusive;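 note: HeLa cells stably carrying EGFP split by mutant beta-globin IVS2-654 intron; per-well total GFP intensity by laser scanning cytometry after 2-day treatment; % of control where 0% means no effect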). Conditions: HeLa EGFP-654 splicing reporter, GFP fluorescence, 48 h; series mostly up to 38.3 µM. The gist of the method: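 Readout: per-well total peak green fluorescence (488 nm ex, 500–520 nm em) from objects 5–250 µm, reflecting correct splicing of an EGFP-654 reporter. Compounds were applied for 2 days at 37 °C to overnight-plated HeLa EGFP-654 cells; controls were DMSO and 500 nM IVS2-654 PNA.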

The nature of assay [11]: Confirmation and Secondary Assay for Modulators of Hemoglobin Beta Chain Splicing at IVS2 705 locus (AID 930; active = well fitted curve in the direction sought with a large enough effect; an effect the other way counts as inactive or inconclusive;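 note: HeLa cells stably expressing the EGFP-705 splicing reporter; GFP fluorescence per well restored by corrected splicing of the IVS2-705 intron in EGFP; % of control where 0% means no effect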). Conditions: HeLa EGFP-705 splicing reporter, GFP fluorescence, 48 h; series mostly up to 38.3 µM. The gist of the method:
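First, HeLa EGFP-705 cells are seeded at 500/well in Optimem with 2% FCS and left overnight. Next, compound or DMSO is added for 2 days. Finally wells are laser-scanned and total peak GFP intensity scored.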

Assay [12] deals with Ubiquitin carboxyl-terminal hydrolase 1 (Homo sapiens) (UniProt O94782). Description: Inhibitors of USP1/UAF1: Pilot qHTS (AID 504865; active = well fitted curve in the direction sought with a large enough effect; an effect the other way counts as inactive or inconclusive;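 note: rhodamine fluorescence freed from ubiquitin-rhodamine substrate followed over time; top concentration of the series differs between compounds; % is set by controls: 0 for no effect and ±100 for the full control effect; nearly all actives have a fitted effect of over 35% in size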). Conditions: purified USP1/UAF1, Ub-rhodamine cleavage fluorescence; series mostly up to 114 µM. In short, it runs like this: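 Enzyme-free wells gave the negative control, while test wells held 1nM USP1/UAF1 preincubated with compound for 15 min at room temperature. Ub-Rho at 150nM final started the reaction, and fluorescence at 480/540 nm was recorded kinetically.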
Chain of Ubiquitin carboxyl-terminal hydrolase 1 (Homo sapiens) (O94782 whole entry, looked up): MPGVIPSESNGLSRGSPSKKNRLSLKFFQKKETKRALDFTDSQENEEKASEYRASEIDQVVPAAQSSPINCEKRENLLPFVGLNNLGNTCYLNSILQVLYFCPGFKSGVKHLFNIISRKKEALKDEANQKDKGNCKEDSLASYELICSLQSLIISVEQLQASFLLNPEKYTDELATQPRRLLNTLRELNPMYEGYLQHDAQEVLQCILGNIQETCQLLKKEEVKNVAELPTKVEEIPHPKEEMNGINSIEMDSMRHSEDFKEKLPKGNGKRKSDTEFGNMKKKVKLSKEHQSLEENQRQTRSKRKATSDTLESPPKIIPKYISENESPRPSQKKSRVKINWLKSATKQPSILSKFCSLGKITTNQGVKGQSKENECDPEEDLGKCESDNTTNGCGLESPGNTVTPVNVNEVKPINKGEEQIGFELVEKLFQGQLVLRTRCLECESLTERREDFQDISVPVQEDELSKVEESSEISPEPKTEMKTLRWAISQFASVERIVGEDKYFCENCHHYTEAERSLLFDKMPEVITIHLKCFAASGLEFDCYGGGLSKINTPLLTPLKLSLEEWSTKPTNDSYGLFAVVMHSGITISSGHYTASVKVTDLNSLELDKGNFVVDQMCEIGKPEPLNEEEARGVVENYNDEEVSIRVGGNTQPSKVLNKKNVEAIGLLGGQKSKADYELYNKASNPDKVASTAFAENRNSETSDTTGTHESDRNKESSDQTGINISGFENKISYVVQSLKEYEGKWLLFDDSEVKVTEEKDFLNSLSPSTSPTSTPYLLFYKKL

Assay [13] deals with 3',5'-cyclic-AMP phosphodiesterase 4B (Homo sapiens) (UniProt Q07343). The assay can be described thus: qHTS Assay for Inhibitors of PDE-IV (AID 607; active = well fitted activation curve with a large enough effect in the main read-out, with a control signal flat, not every such curve was filed as active; note: % of control where 0% means no effect). Conditions: HEK293 ACTOne CNG channel cells, membrane potential fluorescence; series mostly up to 22.9 µM. The gist of the method: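 Live HEK293 cells with a modified cyclic nucleotide-gated (CNG) channel report intracellular cAMP via membrane-potential dye fluorescence (ex 535/em 590 nm). Endogenous PDE-IV was targeted. Compounds were tested at up to 22.9 uM final; RO 20-1724 100 uM served as control.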
Chain of 3',5'-cyclic-AMP phosphodiesterase 4B (Homo sapiens) (Q07343 whole entry, looked up): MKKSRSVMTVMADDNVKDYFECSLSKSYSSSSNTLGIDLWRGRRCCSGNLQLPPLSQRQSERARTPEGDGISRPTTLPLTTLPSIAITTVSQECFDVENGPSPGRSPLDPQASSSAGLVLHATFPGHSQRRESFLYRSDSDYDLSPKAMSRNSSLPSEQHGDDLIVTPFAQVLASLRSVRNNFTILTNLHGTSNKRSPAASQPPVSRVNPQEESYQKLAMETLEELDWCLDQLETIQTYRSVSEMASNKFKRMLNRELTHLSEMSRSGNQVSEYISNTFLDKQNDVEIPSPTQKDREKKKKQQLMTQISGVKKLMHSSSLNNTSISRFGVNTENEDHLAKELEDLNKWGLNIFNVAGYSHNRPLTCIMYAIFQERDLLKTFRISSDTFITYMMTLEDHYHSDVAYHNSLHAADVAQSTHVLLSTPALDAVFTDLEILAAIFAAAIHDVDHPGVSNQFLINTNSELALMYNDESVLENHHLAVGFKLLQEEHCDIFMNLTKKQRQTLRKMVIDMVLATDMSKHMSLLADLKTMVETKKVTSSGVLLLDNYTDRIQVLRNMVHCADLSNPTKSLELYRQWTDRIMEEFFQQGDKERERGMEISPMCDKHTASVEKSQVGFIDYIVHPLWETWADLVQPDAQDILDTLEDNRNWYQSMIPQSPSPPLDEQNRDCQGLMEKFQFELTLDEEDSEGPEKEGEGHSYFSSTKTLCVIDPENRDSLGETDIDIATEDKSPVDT

Assay [14] can be described thus: qHTS Assay for Inhibitors of Fructose-1,6-bisphosphate Aldolase from Giardia Lamblia: Coupling assay counterscreen confirmation (AID 2795; active = well fitted curve in the direction sought with a large enough effect; an effect the other way counts as inactive or inconclusive; note: % is set by controls: 0 for no effect and ±100 for the full control effect; nearly all actives have a fitted effect of over 55% in size). Conditions: GAPDH coupling enzyme counterscreen, biochemical; series mostly up to 57.5 µM. The gist of the method: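 Readings at 525 nm excitation and 598 nm emission follow a two-step room-temperature protocol: 10 min of compound (up to 57.5 uM final) with coupling enzyme reagent, then 20 min with substrate and AmpLite Red detection reagent.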

Assay [15] is described as follows: qHTS profiling for inhibitors of Plasmodium falciparum proliferation (AID 504749; active = well fitted curve in the direction sought with a large enough effect; an effect the other way counts as inactive or inconclusive;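 note: 0% = DMSO vehicle and full inhibition = artemisinin control; nearly all actives have a fitted effect of over 60% in size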). Conditions: P. falciparum in erythrocytes, SYBR Green DNA, 72 h, at 28.7 µM (top of the series). In short, it runs like this:
(§1)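 Three-day growth assay of blood-stage parasites in erythrocytes (0.3% parasitemia, 2.5% hematocrit) at 37 C, 5% CO2, quantified by SYBR Green DNA staining after overnight detergent lysis.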

A further assay deals with AS120. Described as above. To be noted: P. falciparum in erythrocytes, SYBR Green DNA, 72 h; series mostly up to 28.7 µM. In short, it runs like this: as §1
The next assay has as its system CP203. Described as above. To be noted: P. falciparum in erythrocytes, SYBR Green DNA, 72 h; series mostly up to 28.7 µM. The gist of the method:
as §1

The next assay has as its system DFO2036. Described as above. To be noted: P. falciparum in erythrocytes, SYBR Green DNA, 72 h; series mostly up to 28.7 µM. The gist of the method:
as §1

The test system of another assay is W2. The description is as above. To be noted: P. falciparum in erythrocytes, SYBR Green DNA, 72 h; series mostly up to 28.7 µM. In short, it runs like this:
as §1

Where [16] appears, read: at 7.69 µM (top of the series) unless noted.

Several values for one entry are separate records, joined by “and”; a condition that tells them apart may be missing. Identical values can stand only once. Values without a mark were called inactive. Results filed as inconclusive are left out. Some of the results follow. Activity calls are given as the source filed them. Unless noted, calls come from the whole dose curve; as a rule, active = well fitted curve in either direction with a large enough effect (not every such curve was filed as active); inconclusive = small, poorly fitted or top-dose-only effect, or another doubt; inactive = flat fitted curve, though single readings scatter.

Chain of Cytochrome P450 3A4 (Homo sapiens) (P08684 whole entry, looked up): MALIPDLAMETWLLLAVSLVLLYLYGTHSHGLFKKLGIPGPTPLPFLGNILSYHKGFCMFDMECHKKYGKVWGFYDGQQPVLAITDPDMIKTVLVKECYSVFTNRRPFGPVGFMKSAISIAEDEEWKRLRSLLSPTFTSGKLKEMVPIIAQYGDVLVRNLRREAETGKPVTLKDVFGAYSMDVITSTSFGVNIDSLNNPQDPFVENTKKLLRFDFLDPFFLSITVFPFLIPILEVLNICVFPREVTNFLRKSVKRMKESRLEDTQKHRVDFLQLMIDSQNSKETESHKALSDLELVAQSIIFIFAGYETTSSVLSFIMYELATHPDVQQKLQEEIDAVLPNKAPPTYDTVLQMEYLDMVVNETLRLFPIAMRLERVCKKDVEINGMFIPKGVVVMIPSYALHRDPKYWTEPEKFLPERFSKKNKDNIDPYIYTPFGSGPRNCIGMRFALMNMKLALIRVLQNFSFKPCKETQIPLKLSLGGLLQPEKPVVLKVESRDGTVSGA

In the case of `CN(C)c1ccc(-c2nc(N3CCNCC3)c3ccccc3n2)cc1`, the Potency in assay [1] was > 11.4 µM; in [3] it was 10 µM (active); in assay [6] it was > 46 µM; in assay [7], > 46 µM. Besides, the activity change, negative = inhibition in [2] (setting [16]) was -12.7%; in [4] (setting [16]), 5.32%. Besides, the activity, negative = inhibition in assay [5] (setting [16]) is 23.9%. Further, the Potency result in assay [8], in [9] and in assay [12] was “inactive” each time. Moreover, the result in assay [10] and in assay [11] was inactive.

As to `CC(C)NCC[C@@H](O)c1cc2ccccc2o1`, the figures for the Potency in assay [1], in assay [6] and in assay [7] were > 11.4 µM, > 46 µM and > 9.22 µM, respectively. In addition, the figures for the activity change, negative = inhibition in [2] (setting [16]), in [3] and in [4] (setting [16]) were -15%, -2.1% [at 2.29 µM] and -2.7%, respectively. For the same compound, the activity, negative = inhibition in [5] (setting [16]) was 9.58%. Besides, the Potency result in [8] and in assay [13] was “inactive” each time.

With `Cc1nc2cnc(OCc3ccccc3)nc2n(Cc2ccc(F)cc2)c1=O`, the Potency in assay [1] is > 11.4 µM; in assay [3], 7.94 µM (active); in assay [6], > 9.22 µM; in [7] it was > 46 µM. The activity change, negative = inhibition in assay [2] (setting [16]) was -22.4%; in assay [4] (setting [16]), -22.3%. Also, the activity, negative = inhibition in assay [5] (setting [16]) was -3.29%. For the same compound, the Potency entry in [8] was “inactive”.

For `O=C(O)c1ccccc1C1c2ccccc2Oc2ccccc21`, the Potency in assay [1] is > 11.4 µM; in assay [6] it was > 46 µM; in [7], > 9.22 µM. For the same compound, the values for the activity change, negative = inhibition in [2] (setting [16]), in [3] and in assay [4] (setting [16]) were 2.36%, -20.4% [at 2.29 µM] and 4.13%, respectively. Moreover, the activity, negative = inhibition in [5] (setting [16]) was 0.279%. Also, the Potency entry in [8] and in [13] was “inactive” in each case.

For the compound `C[C@@H](N)[C@@H](C)Cc1ccccc1`, the Potency in assay [1] was > 11.4 µM; in assay [6], > 46 µM; in assay [7], > 9.22 µM. Also, the activity change, negative = inhibition in assay [2] (setting [16]) is 10.1%; in assay [4] (setting [16]), 6.03%. In addition, the Potency entry in [3], in [8] and in [13] was “inactive” throughout. The activity, negative = inhibition in assay [5] (setting [16]) is 15.9%.

In the case of `O=C(N/N=C/c1ccccn1)c1cccnc1`, in assay [14], the compound was classed as inactive.

Turning to `O=S1(=O)N[C@H]2CC[C@@H]3NS(=O)(=O)N[C@H]4CC[C@H](N1)N4S(=O)(=O)N23`, the Potency was > 11.4 µM in assay [1], > 46 µM in assay [6] and > 9.22 µM in [7]. In addition, the activity change, negative = inhibition in assay [2] (setting [16]) is -14.2%; in [4] (setting [16]), 23.9%. Besides, the Potency result in assay [3], in assay [8] and in assay [13] was “inactive” each time. The activity, negative = inhibition in assay [5] (setting [16]) is -2.8%.

For `Cc1cn([C@H]2C[C@H](N=[N+]=[N-])[C@H](CO)O2)c(=O)[nH]c1=O`, the Potency in assay [1] is > 11.4 µM; in [6], > 46 µM; in [7], > 46 µM and > 9.22 µM. Further, the activity change, negative = inhibition is 11.1% in assay [2] (at 7.69 µM (top of the series)), 1.21% in [2] (at 38 µM (top of the series)), 5.39% in assay [4] (at 7.69 µM (top of the series)) and -4.43% in assay [4] (at 38 µM (top of the series)). In addition, the activity, negative = inhibition in assay [5] (at 7.69 µM (top of the series)) is -1.74%; in [5] (at 38 µM (top of the series)), 22.1%; in assay [15] (parasite line A) it was 7.02%; in [15] (parasite line B) it was 2.08%. Moreover, the Potency result (in [8]; in [13]; in assay [12]; in the assay with AS120; with CP203; in the assay on DFO2036) was “inactive” each time. In addition, the Potency result in the assay on W2 was “inactive”.
